Test results: PubChem BioAssay AID1159580 (chemical genetic matrix, 2015)
The whole screen tested about 5,500 compounds, of which about 2,000 (36%) were called active. Not shown: some 18% with an inconclusive outcome. Rule as the data show it: active = normalized growth mostly below about 0.91 (no sharp cut-off); inconclusive = no clear call, values can overlap the other calls; inactive = mostly above about 0.92. This is one part of the list.

Test: chemical genetic growth profiling, strain panel (AID 1159580);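 also: tested at 20 µM; growth read once vehicle control cultures reached saturation at 30 °C; 1 = growth at the plate median or of vehicle wells; lower values mean less growth of the strain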
Conditions: growth OD

Measured: normalized growth

COC(=O)[C@]1(C)CC[C@]2(C)CC[C@]3(C)C4=CC=C5C(=CC(=O)C(O)=C5C)[C@]4(C)CC[C@@]3(C)[C@@H]2C1
active: S. cerevisiae deletion strains, locus YJR043C, strain POL32, stronger effect = lower value 0.646 | S. cerevisiae deletion strains, locus YJR075W, strain HOC1, stronger effect = lower value 0.794 | S. cerevisiae deletion strains, locus YKL160W, strain elf1, stronger effect = lower value 0.702 | S. cerevisiae deletion strains, locus YKL190W, strain CNB1, stronger effect = lower value 0.712 | S. cerevisiae deletion strains, locus YKR001C, strain vps1, stronger effect = lower value 0.793 | S. cerevisiae deletion strains, locus YLL001W, strain dnm1, stronger effect = lower value 0.729 | S. cerevisiae deletion strains, locus YLL026W, stronger effect = lower value 0.887 | S. cerevisiae deletion strains, locus YLR027C, strain aat2, stronger effect = lower value 0.719 | S. cerevisiae deletion strains, locus YLR039C, strain RIC1, stronger effect = lower value 0.406 | S. cerevisiae deletion strains, locus YLR058C, strain SHM2, stronger effect = lower value 0.615 | S. cerevisiae deletion strains, locus YLR221C, strain rsa3, stronger effect = lower value 0.752 | S. cerevisiae deletion strains, locus YLR258W, strain gsy2, stronger effect = lower value 0.802 | S. cerevisiae deletion strains, locus YLR262C, strain YPT6 (second series), stronger effect = lower value 0.394 | S. cerevisiae deletion strains, locus YLR262C, strain YPT6, stronger effect = lower value 0.45 | S. cerevisiae deletion strains, locus YLR268W, strain sec22, stronger effect = lower value 0.832 | S. cerevisiae deletion strains, locus YLR320W, strain mms22, stronger effect = lower value 0.495 | S. cerevisiae deletion strains, locus YLR330W, strain CHS5, stronger effect = lower value 0.64 | S. cerevisiae deletion strains, locus YLR342W, strain FKS1 (second series), stronger effect = lower value 0.71 | S. cerevisiae deletion strains, locus YLR342W, strain FKS1, stronger effect = lower value 0.59 | S. cerevisiae deletion strains, locus YLR357W, strain rsc2, stronger effect = lower value 0.824 | S. cerevisiae deletion strains, locus YLR370C, strain arc18, stronger effect = lower value 0.797 | S. cerevisiae deletion strains, locus YLR418C, strain cdc73, stronger effect = lower value 0.383 | S. cerevisiae deletion strains, locus YML016C, strain PPZ1, stronger effect = lower value 0.781 | S. cerevisiae deletion strains, locus YML032C, strain rad52, stronger effect = lower value 0.873 | S. cerevisiae deletion strains, locus YML120C, strain ndi1, stronger effect = lower value 0.819 | S. cerevisiae deletion strains, locus YMR058W, strain fet3, stronger effect = lower value 0.115 | S. cerevisiae deletion strains, locus YMR125W, strain sto1, stronger effect = lower value 0.812 | S. cerevisiae deletion strains, locus YMR205C, strain PFK2, stronger effect = lower value 0.56 | S. cerevisiae deletion strains, locus YMR223W, strain ubp8, stronger effect = lower value 0.85 | S. cerevisiae deletion strains, locus YMR231W, strain pep5, stronger effect = lower value 0.863 | S. cerevisiae deletion strains, locus YMR263W, strain SAP30, stronger effect = lower value 0.803 | S. cerevisiae deletion strains, locus YNL067W, strain RPL9B, stronger effect = lower value 0.803 | S. cerevisiae deletion strains, locus YNL071W, strain lat1, stronger effect = lower value 0.347 | S. cerevisiae deletion strains, locus YNL128W, strain TEP1, stronger effect = lower value 0.548 | S. cerevisiae deletion strains, locus YNL209W, strain ssb2, stronger effect = lower value 0.454 | S. cerevisiae deletion strains, locus YNL233W, strain BNI4, stronger effect = lower value 0.811 | S. cerevisiae deletion strains, locus YNL248C, strain rpa49, stronger effect = lower value 0.887 | S. cerevisiae deletion strains, locus YNL271C, strain bni1, stronger effect = lower value 0.894 | S. cerevisiae deletion strains, locus YNL307C, strain MCK1, stronger effect = lower value 0.754 | S. cerevisiae deletion strains, locus YNL322C, strain KRE1, stronger effect = lower value 0.772 | S. cerevisiae deletion strains, locus YNR049C, strain mso1, stronger effect = lower value 0.878 | S. cerevisiae deletion strains, locus YNR052C, strain pop2, stronger effect = lower value 0.888 | S. cerevisiae deletion strains, locus YOL006C, strain TOP1, stronger effect = lower value 0.317 | S. cerevisiae deletion strains, locus YOL147C, strain pex11, stronger effect = lower value 0.91 | S. cerevisiae deletion strains, locus YOR061W, strain CKA2, stronger effect = lower value 0.744 | S. cerevisiae deletion strains, locus YOR069W, strain VPS5, stronger effect = lower value 0.836 | S. cerevisiae deletion strains, locus YOR070C, strain gyp1, stronger effect = lower value 0.678 | S. cerevisiae deletion strains, locus YOR080W, strain dia2, stronger effect = lower value 0.757 | S. cerevisiae deletion strains, locus YOR083W, strain WHI5, stronger effect = lower value 0.757 | S. cerevisiae deletion strains, locus YOR106W, strain vam3, stronger effect = lower value 0.574 | S. cerevisiae deletion strains, locus YOR144C, strain elg1, stronger effect = lower value 0.908 | S. cerevisiae deletion strains, locus YOR184W, strain ser1, stronger effect = lower value 0.645 | S. cerevisiae deletion strains, locus YOR265W, strain rbl2, stronger effect = lower value 0.747 | S. cerevisiae deletion strains, locus YOR270C, strain vph1, stronger effect = lower value 0.472 | S. cerevisiae deletion strains, locus YOR290C, strain snf2, stronger effect = lower value 0.515 | S. cerevisiae deletion strains, locus YPL051W, strain arl3, stronger effect = lower value 0.448 | S. cerevisiae deletion strains, locus YPL078C, strain atp4, stronger effect = lower value 0.65 | S. cerevisiae deletion strains, locus YPL240C, strain hsp82, stronger effect = lower value 0.81 | S. cerevisiae deletion strains, locus YPL241C, strain CIN2, stronger effect = lower value 0.898 | S. cerevisiae deletion strains, locus YPR163C, strain tif3, stronger effect = lower value 0.888 | S. cerevisiae deletion strains, locus YPR167C, strain met16, stronger effect = lower value 0.917 | S. cerevisiae deletion strains, strain wtn01, stronger effect = lower value 0.894 | S. cerevisiae strains, strain wild type, stronger effect = lower value 0.572
inactive: S. cerevisiae deletion strains, locus YKL009W, strain mrt4, stronger effect = lower value 1.06 | S. cerevisiae deletion strains, locus YKL068W, stronger effect = lower value 0.961 | S. cerevisiae deletion strains, locus YKL085W, strain MDH1 (second series), stronger effect = lower value 1.01 | S. cerevisiae deletion strains, locus YKL085W, strain MDH1, stronger effect = lower value 1.01 | S. cerevisiae deletion strains, locus YKR026C, strain gcn3, stronger effect = lower value 0.941 | S. cerevisiae deletion strains, locus YKR091W, strain srl3, stronger effect = lower value 0.995 | S. cerevisiae deletion strains, locus YLL041C, strain sdh2, stronger effect = lower value 0.929 | S. cerevisiae deletion strains, locus YLR102C, strain apc9, stronger effect = lower value 0.983 | S. cerevisiae deletion strains, locus YLR371W, strain rom2, stronger effect = lower value 0.948 | S. cerevisiae deletion strains, locus YLR384C, strain iki3, stronger effect = lower value 0.96 | S. cerevisiae deletion strains, locus YML124C, strain tub3, stronger effect = lower value 0.956 | S. cerevisiae deletion strains, locus YMR078C, strain ctf18, stronger effect = lower value 0.934 | S. cerevisiae deletion strains, locus YMR307W, strain GAS1, stronger effect = lower value 0.65 | S. cerevisiae deletion strains, locus YNL250W, strain rad50, stronger effect = lower value 0.934 | S. cerevisiae deletion strains, locus YNL298W, strain CLA4, stronger effect = lower value 0.957 | S. cerevisiae deletion strains, locus YNL322C, strain KRE1 (second series), stronger effect = lower value 0.978 | S. cerevisiae deletion strains, locus YOL012C, strain htz1 0.412 | S. cerevisiae deletion strains, locus YOR001W, strain rrp6, stronger effect = lower value 0.918 | S. cerevisiae deletion strains, locus YOR136W, strain idh2, stronger effect = lower value 0.961 | S. cerevisiae deletion strains, locus YOR316C, strain cot1, stronger effect = lower value 0.962 | S. cerevisiae deletion strains, locus YPL106C, strain sse1, stronger effect = lower value 0.854 | S. cerevisiae deletion strains, locus YPR119W, strain clb2, stronger effect = lower value 0.957 | S. cerevisiae deletion strains, locus YPR141C, strain kar3, stronger effect = lower value 0.943
